This is an account of results in PubChem BioAssay (EPA / NIEHS).

A word on the AC50: it is the concentration giving half of the maximal activity seen.

Inconclusive results are not listed. Activity calls are given as the source filed them. The calls were made as follows: active = hit-call score of the fitted dose curve at least 0.9, where 1 is the maximum; inconclusive = response in the unintended direction; inactive = score below 0.9.

Sequence of human Beta-secretase (BACE), BACE1 (gene 23621) (P56817 whole entry, looked up): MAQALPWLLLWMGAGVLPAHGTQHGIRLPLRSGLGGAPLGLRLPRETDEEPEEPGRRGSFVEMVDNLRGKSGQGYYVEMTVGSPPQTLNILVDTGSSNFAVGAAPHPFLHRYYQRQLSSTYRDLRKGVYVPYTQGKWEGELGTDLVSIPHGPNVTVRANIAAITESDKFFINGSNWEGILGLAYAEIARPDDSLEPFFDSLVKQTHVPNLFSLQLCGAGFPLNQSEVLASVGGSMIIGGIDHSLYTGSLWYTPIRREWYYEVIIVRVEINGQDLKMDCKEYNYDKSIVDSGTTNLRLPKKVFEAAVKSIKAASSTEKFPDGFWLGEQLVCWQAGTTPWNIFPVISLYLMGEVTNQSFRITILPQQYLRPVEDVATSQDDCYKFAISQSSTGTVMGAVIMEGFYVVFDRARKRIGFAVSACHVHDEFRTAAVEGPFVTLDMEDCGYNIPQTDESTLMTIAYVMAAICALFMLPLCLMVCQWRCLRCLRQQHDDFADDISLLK
Sequence of human AMP-activated Protein Kinase, alpha 1 (AMPKa1), PRKAA1 (gene 5562) (Q13131 whole entry, looked up): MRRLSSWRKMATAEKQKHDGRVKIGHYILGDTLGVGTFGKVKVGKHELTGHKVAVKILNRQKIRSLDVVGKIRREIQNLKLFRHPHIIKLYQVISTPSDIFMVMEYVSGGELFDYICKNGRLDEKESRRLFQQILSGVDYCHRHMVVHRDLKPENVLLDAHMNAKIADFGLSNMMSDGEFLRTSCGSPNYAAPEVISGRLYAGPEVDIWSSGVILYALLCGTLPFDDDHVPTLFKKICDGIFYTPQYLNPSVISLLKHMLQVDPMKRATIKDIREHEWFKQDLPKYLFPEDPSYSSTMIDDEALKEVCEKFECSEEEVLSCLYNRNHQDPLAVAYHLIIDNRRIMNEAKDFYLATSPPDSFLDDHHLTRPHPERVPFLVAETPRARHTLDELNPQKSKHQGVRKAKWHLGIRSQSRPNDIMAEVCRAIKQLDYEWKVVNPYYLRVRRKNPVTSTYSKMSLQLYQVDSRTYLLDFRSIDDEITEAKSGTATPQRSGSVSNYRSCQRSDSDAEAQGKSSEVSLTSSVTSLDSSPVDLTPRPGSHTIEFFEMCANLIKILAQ
Sequence of human Caspase 8 (CASP8), CASP8 (gene 841) (Q14790 whole entry, looked up): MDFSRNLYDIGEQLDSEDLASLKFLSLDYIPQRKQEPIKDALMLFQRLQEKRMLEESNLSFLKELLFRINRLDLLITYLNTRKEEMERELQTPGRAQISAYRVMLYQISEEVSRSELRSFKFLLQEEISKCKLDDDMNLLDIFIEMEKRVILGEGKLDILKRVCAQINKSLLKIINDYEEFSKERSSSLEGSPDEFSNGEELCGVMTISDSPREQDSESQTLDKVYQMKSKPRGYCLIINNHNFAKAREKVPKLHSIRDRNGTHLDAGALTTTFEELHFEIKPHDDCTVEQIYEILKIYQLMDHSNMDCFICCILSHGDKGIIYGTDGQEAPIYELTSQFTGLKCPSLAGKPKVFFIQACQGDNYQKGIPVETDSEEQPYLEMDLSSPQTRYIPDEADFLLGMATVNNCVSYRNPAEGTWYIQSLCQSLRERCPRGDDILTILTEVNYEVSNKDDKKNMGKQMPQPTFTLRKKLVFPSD
Sequence of human Caspase 2 (CASP2), CASP2 (gene 835) (P42575 whole entry, looked up): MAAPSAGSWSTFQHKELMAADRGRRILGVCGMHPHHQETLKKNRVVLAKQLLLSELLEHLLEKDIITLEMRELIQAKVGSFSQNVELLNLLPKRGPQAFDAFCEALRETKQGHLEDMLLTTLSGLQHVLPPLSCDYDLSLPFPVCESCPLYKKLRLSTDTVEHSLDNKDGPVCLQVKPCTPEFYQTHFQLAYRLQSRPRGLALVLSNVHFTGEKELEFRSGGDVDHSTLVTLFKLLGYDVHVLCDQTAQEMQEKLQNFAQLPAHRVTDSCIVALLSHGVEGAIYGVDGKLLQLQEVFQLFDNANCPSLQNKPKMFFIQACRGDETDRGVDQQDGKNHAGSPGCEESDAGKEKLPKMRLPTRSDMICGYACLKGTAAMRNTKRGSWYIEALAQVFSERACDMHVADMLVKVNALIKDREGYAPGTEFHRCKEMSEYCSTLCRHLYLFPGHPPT
Sequence of human Acetylcholinesterase (AChE), ACHE (gene 43) (P22303 whole entry, looked up): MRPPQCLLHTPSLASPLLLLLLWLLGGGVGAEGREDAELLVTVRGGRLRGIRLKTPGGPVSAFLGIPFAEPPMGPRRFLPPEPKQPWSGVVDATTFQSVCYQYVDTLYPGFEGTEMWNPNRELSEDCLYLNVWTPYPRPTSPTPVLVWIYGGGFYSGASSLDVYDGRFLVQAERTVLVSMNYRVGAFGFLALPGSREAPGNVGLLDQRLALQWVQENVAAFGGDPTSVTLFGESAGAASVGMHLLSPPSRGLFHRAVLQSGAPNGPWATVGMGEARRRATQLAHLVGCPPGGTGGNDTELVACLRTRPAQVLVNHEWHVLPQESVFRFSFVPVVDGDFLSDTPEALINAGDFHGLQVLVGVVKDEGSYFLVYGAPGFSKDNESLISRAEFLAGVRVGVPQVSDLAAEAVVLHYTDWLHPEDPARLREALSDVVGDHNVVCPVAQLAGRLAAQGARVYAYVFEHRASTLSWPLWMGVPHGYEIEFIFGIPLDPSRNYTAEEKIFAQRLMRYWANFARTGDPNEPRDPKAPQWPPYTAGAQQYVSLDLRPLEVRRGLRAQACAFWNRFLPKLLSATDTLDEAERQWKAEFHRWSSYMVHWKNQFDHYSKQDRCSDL
Sequence of human AKT serine/threonine Kinase 2 (AKT2), AKT2 (gene 208) (P31751 whole entry, looked up): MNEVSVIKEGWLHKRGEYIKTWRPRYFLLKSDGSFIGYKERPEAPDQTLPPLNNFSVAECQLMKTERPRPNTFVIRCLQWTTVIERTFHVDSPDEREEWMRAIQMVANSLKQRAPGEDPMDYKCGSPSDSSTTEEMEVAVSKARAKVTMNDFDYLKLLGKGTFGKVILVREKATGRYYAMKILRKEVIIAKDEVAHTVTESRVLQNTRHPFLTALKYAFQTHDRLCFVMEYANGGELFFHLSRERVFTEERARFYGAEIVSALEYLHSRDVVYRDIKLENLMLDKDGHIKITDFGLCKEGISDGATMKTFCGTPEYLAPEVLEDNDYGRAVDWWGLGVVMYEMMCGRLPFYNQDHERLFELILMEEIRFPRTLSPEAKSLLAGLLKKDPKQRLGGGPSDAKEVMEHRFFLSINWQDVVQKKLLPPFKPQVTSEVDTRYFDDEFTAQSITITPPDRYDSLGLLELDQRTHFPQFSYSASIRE

The first experiment has as its target human Acetylcholinesterase (AChE), ACHE (gene 43) (UniProt P22303). In words: NVS_ENZ_hAChE: NovaScreen (NVS) Enzymatic Assay for human Acetylcholinesterase (AChE) (AID 2283129). Put shortly:
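Actives from a duplicate single-point screen (25 uM) were followed up in concentration series. Enzyme activity read by absorbance (colorimetric) 0.33 hour after dosing, cell-free, normalized to DMSO, with loss of signal scored.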
Turning to `CCCCCCCCOC(=O)c1ccccc1C(=O)OCCCCCCCC`, the molecule was classed as inactive.
`C[C@]12CCC(=O)C=C1CC[C@@H]1[C@@H]2CC[C@]2(C)C(=O)CC[C@@H]12`: the molecule was called inactive.
Turning to `CCCCCCCCCC[N+](C)(C)CCCCCCCCCC`, the AC50 is 12.4 µM (active).
As to `Oc1ccc(C(c2ccc(O)cc2)(C(F)(F)F)C(F)(F)F)cc1`, the result was inactive.

Another experiment addresses human AMP-activated Protein Kinase, alpha 1 (AMPKa1), PRKAA1 (gene 5562) (UniProt Q13131). In words: NVS_ENZ_hAMPKa1: NovaScreen (NVS) Enzymatic Assay for human AMP-activated Protein Kinase, alpha 1 (AMPKa1) (AID 2283130). Put shortly:
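Compounds were screened in duplicate at 25 uM, and those reaching ~30% inhibition were titrated up to 50 uM. The enzyme was recombinant human AMPKα1, and kinase turnover was read by fluorescence/mobility shift 1 h post-dosing as loss of signal versus DMSO.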
With `O=C(O)C(F)(F)C(F)(F)C(F)(F)C(F)(F)C(F)(F)C(F)(F)C(F)(F)C(F)(F)F`, the AC50 was 36.7 µM (active).
Regarding `Oc1ccc(C(c2ccc(O)cc2)(C(F)(F)F)C(F)(F)F)cc1`, the concentration at half-maximal activity (AC50) was 13.5 µM (active).
Take `CC#Cc1cc(C)nc(Nc2ccccc2)n1`: the result was inactive.
Regarding `CCCN(CCC)N=O`, the result was inactive.
Consider `O=C(O)C(F)(F)C(F)(F)C(F)(F)C(F)(F)C(F)(F)F`, for which the call was inactive.
Take `CC1=C2C[C@H]3[C@@H](CC=C4C[C@@H](O)CC[C@@]43C)[C@@H]2CC[C@]12O[C@@H]1C[C@H](C)CN[C@H]1[C@H]2C`: the molecule was called inactive.
For the molecule `O=S(=O)(O)C(F)(F)C(F)(F)C(F)(F)C(F)(F)C(F)(F)C(F)(F)F`, the outcome was inactive.
Turning to `CC(C)C(=O)OCC(C)(C)C(OC(=O)C(C)C)C(C)C` (stereo not given), the outcome was inactive.

The next experiment concerns the target human Caspase 2 (CASP2), CASP2 (gene 835) (UniProt P42575). Description: NVS_ENZ_hCASP2: NovaScreen (NVS) Enzymatic Assay for human Caspase 2 (CASP2) (AID 2283135). Put shortly:
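Single-point duplicate testing at 25 uM preceded concentration series topping at 50 uM. Activity of the recombinant E. coli-derived protease was followed by fluorescent substrate cleavage 1 h post-dosing, relative to DMSO.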
As to `Nc1ccc(-c2ccc(N)cc2)cc1`, the molecule was classed as inactive.
`COS(=O)(=O)OC`: the call was inactive.
In the case of `O=C(N[C@H]1CN2CCC1CC2)c1cc2ccoc2cn1`, the molecule was classed as inactive.
As to `C[C@]12CCC(=O)C=C1CC[C@@H]1[C@@H]2CC[C@]2(C)C(=O)CC[C@@H]12`, the call was inactive.

For the next experiment, the target named is human Caspase 5 (CASP5), CASP5 (gene 838) (UniProt P51878). Description: NVS_ENZ_hCASP5: NovaScreen (NVS) Enzymatic Assay for human Caspase 5 (CASP5) (AID 2283137). Put shortly: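 Chemicals were first tested in duplicate at 25 uM against recombinant caspase 5 from E. coli. Activity was read by fluorescence intensity 2 hours after dosing. Those passing a preset inhibition threshold were retested in singleton concentration-response up to 50 uM.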
Sequence of human Caspase 5 (CASP5), CASP5 (gene 838) (P51878 whole entry, looked up): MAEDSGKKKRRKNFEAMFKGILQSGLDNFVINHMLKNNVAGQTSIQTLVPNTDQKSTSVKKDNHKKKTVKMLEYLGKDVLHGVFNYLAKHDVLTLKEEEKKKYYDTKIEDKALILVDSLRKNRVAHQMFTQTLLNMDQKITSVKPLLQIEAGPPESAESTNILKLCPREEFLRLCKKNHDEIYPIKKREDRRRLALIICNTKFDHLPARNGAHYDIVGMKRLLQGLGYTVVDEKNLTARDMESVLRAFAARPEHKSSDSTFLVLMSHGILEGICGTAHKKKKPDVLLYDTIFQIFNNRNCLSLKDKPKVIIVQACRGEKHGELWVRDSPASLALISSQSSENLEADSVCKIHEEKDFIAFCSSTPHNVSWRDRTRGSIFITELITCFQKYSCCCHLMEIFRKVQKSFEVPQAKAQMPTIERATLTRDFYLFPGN
On to `O=C(O)C(F)(F)C(F)(F)C(F)(F)C(F)(F)C(F)(F)C(F)(F)C(F)(F)C(F)(F)F`, for which the AC50 is 12.8 µM (active).
Still for that read-out and setting: with `O=C(O)C(F)(F)C(F)(F)C(F)(F)C(F)(F)C(F)(F)C(F)(F)C(F)(F)C(F)(F)C(F)(F)F` the figure was 12.7 µM (active).
With `CCC(C)(CC)c1cc(NC(=O)c2c(OC)cccc2OC)on1`, the outcome was inactive.

The target of a further experiment is human Beta-secretase (BACE), BACE1 (gene 23621) (UniProt P56817). Description: NVS_ENZ_hBACE: NovaScreen (NVS) Enzymatic Assay for human Beta-secretase (BACE) (AID 2283140).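 Also: hits are inhibitors that reduce fluorescent substrate signal versus DMSO.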 Put shortly:
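Fluorescence intensity read-out of protease activity defines this endpoint; signal loss relative to DMSO baseline marks inhibition. Recombinant enzyme from SF9 cells, cell-free format, 1 h exposure. Single-concentration duplicate screen (25 uM) precedes concentration-series follow-up.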
Regarding `O=C(O)C(F)(F)C(F)(F)C(F)(F)C(F)(F)C(F)(F)C(F)(F)C(F)(F)C(F)(F)F`, the AC50 was 10.7 µM (active).
As to `Cc1ccc(O)c(C)c1`, the call was inactive.
For `CCCCCCCCCc1ccc(O)cc1`, the result was inactive.
Regarding `O=C(O)C(F)(F)C(F)(F)C(F)(F)C(F)(F)C(F)(F)C(F)(F)C(F)(F)C(F)(F)C(F)(F)F`, the AC50 is 3.53 µM (active).
Regarding `Oc1ccc(C(c2ccc(O)cc2)(C(F)(F)F)C(F)(F)F)cc1`, the result was inactive.
The same measure, in the same setting: to `ClC(Cl)=C(c1ccc(Cl)cc1)c1ccc(Cl)cc1` belongs “inactive”.
As to `CCCCCCOC(=O)c1ccccc1C(=O)OCCCCCC`, the outcome was inactive.
Regarding `O=C(NC(=O)c1cc(F)c(F)cc1Cl)Nc1cc(F)ccc1N1CCC(C(=O)O)CC1`, the AC50 is 7.81 µM (active).
As for `CC(C)(c1ccccc1)c1ccc(O)cc1`, the AC50 was 20.3 µM (active).
As for `Oc1c(Cl)c(Cl)c(Cl)c(Cl)c1Cl`, the molecule was classed as inactive.
Turning to `CCC(C)(c1ccc(O)cc1)c1ccc(O)cc1`, the AC50 was 11.2 µM (active).
`Cc1cccc(C)c1N`: the outcome was inactive.
For the molecule `O=S(=O)(O)C(F)(F)C(F)(F)C(F)(F)C(F)(F)C(F)(F)C(F)(F)F`, the AC50 was 1.85 µM (active).

The next experiment addresses human AKT serine/threonine Kinase 2 (AKT2), AKT2 (gene 208) (UniProt P31751). In words: NVS_ENZ_hAKT2: NovaScreen (NVS) Enzymatic Assay for human AKT serine/threonine Kinase 2 (AKT2) (AID 2283141). A digest of the protocol: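 Cell-free fluorescence/electrophoretic mobility shift readout of recombinant human AKT2 activity, 1 h after chemical dosing. Duplicate primary screen at 25 uM, then singleton concentration-response up to 50 uM; loss of signal versus DMSO baseline.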
Take `CCCCCCOC(=O)c1ccccc1C(=O)OCCCCCC`: the result was inactive.
For the molecule `N#Cc1ccc(N(CC(N)=O)CC(F)(F)F)cc1C(F)(F)F`, the molecule was classed as inactive.
On to `CC1=C2C[C@H]3[C@@H](CC=C4C[C@@H](O)CC[C@@]43C)[C@@H]2CC[C@]12O[C@@H]1C[C@H](C)CN[C@H]1[C@H]2C`, for which the AC50 is 12.5 µM (active).
Turning to `O=S(=O)(O)C(F)(F)C(F)(F)C(F)(F)C(F)(F)C(F)(F)C(F)(F)F`, the call was inactive.

The target of another experiment is human Aurora Kinase A - serine/threonine-protein Kinase 6 (AurA), AURKA (gene 6790) (UniProt O14965). Description: NVS_ENZ_hAurA: NovaScreen (NVS) Enzymatic Assay for human Aurora Kinase A - serine/threonine-protein Kinase 6 (AurA) (AID 2283142). A digest of the protocol: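 Recombinant human AurA activity read by fluorescence after mobility-shift separation of product from substrate; 1 hour incubation. Chemicals first run in duplicate at 25 uM, then concentration series to 50 uM if over threshold; fitted relative to DMSO.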
Sequence of human Aurora Kinase A - serine/threonine-protein Kinase 6 (AurA), AURKA (gene 6790) (O14965 whole entry, looked up): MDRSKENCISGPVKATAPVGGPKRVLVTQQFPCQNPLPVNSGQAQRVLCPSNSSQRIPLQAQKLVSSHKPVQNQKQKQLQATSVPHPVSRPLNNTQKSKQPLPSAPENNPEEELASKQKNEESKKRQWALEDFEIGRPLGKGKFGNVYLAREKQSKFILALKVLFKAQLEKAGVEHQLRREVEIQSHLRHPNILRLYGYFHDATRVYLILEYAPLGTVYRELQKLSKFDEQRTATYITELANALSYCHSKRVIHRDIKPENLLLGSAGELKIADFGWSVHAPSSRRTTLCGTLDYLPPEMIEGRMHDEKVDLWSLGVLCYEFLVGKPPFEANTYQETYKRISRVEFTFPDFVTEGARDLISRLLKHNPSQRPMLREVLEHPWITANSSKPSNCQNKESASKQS
For `O=C(O)C(F)(F)C(F)(F)C(F)(F)C(F)(F)C(F)(F)C(F)(F)C(F)(F)C(F)(F)F`, the concentration at half-maximal activity (AC50) was 13.1 µM (active).
For `CCCN(CCC)N=O`, the outcome was inactive.
For `Cc1cc2c3c(c1)C(c1ccccc1)=N[C@@H](NC(=O)c1ccncc1)C(=O)N3CC2`, the call was inactive.
In the case of `CC1=C2C[C@H]3[C@@H](CC=C4C[C@@H](O)CC[C@@]43C)[C@@H]2CC[C@]12O[C@@H]1C[C@H](C)CN[C@H]1[C@H]2C`, the molecule was called inactive.
On to `CC(C)C(=O)OCC(C)(C)C(OC(=O)C(C)C)C(C)C` (stereo not given), for which the molecule was classed as inactive.

For the next experiment, the target named is CDK2 (gene 1017) (UniProt P24941). Description: NVS_ENZ_hCDK2: NovaScreen (NVS) Enzymatic Assay for human Cyclin-Cependent Kinase 2 (CDK2) (AID 2283144). Put shortly: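 Compounds screened in duplicate at 25 uM, then in singleton concentration-response to a maximum of 50 uM, against recombinant CDK2; kinase activity read 1 hr after dosing by fluorescence with mobility-shift separation of substrate and product.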
With `CCCN(CCC)N=O`, the call was inactive.
As to `O=C(O)C(F)(F)C(F)(F)C(F)(F)C(F)(F)C(F)(F)F`, the call was inactive.
With `CC1=C2C[C@H]3[C@@H](CC=C4C[C@@H](O)CC[C@@]43C)[C@@H]2CC[C@]12O[C@@H]1C[C@H](C)CN[C@H]1[C@H]2C`, the molecule was classed as inactive.

A further experiment addresses human Caspase 8 (CASP8), CASP8 (gene 841) (UniProt Q14790). Description: NVS_ENZ_hCASP8: NovaScreen (NVS) Enzymatic Assay for human Caspase 8 (CASP8) (AID 2283146). Put shortly: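 The primary screen tested compounds in duplicate at a single 25 uM concentration, with actives followed up in concentration series. Activity of recombinant (E. coli) protease was measured by fluorescence 1 h post-dose, as signal loss against DMSO.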
For `ClC1=C(Cl)[C@]2(Cl)[C@@H]3[C@@H]4C[C@@H]([C@H]5O[C@@H]45)[C@@H]3[C@@]1(Cl)C2(Cl)Cl`, the molecule was classed as inactive.
For `CCC(C)c1cc([N+](=O)[O-])cc([N+](=O)[O-])c1O` (stereo not given), the molecule was called inactive.
Still for that read-out and setting: to `CO/C=C(/C(=O)OC)c1ccccc1COc1cccc(C(F)(F)F)n1` belongs “inactive”.

The target of the next experiment is human Casein Kinase 1-delta (CK1D), CSNK1D (gene 1453) (UniProt P48730). Description: NVS_ENZ_hCK1D: NovaScreen (NVS) Enzymatic Assay for human Casein Kinase 1-delta (CK1D) (AID 2283148). As for the experimental part: NVS_ENZ_hCK1D is a biochemical, single-readout assay that uses extracted gene-proteins in a cell-free assay. Measurements were taken 1 hour after chemical dosing in a 384-well plate.NVS_ENZ_hCK1D is one of one assay component(s) measured or calculated from the NVS_ENZ_hCK1D assay. It is designed to make measurements of enzyme activity, a form of enzyme reporter, as detected with fluorescence intensity signals by Fluorescence and electrophoretic mobility shift technology.Data from the assay component NVS_ENZ_hCK1D was analyzed into 1 assay endpoint. This assay endpoint, NVS_ENZ_hCK1D, was analyzed in the positive analysis fitting direction relative to DMSO as the negative control and baseline of activity. Using a type of enzyme reporter, loss-of-signal activity can be used to understand changes in the enzymatic activity as they relate to the gene CSNK1D. Furthermore, this assay endpoint can be referred to as a primary readout, because this assay has produced multiple assay endpoints where this one serves a enzymatic activity function. To generalize the intended target to other relatable targets, this assay endpoint is annotated to the kinase intended target family, where the subfamily is serine/threonine kinase.
Sequence of human Casein Kinase 1-delta (CK1D), CSNK1D (gene 1453) (P48730 whole entry, looked up): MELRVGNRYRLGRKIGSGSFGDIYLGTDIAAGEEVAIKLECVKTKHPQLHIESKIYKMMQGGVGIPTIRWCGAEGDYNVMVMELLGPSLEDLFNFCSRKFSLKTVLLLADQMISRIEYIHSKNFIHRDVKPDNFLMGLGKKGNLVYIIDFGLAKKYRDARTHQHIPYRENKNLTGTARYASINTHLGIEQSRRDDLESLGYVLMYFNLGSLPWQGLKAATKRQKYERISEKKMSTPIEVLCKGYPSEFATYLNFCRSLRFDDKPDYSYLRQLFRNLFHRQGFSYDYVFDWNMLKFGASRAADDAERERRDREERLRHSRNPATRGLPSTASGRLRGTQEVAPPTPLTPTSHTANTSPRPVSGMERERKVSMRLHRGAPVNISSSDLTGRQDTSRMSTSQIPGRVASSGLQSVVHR
Binding assays used specific radioligands (tritiated, iodinated) with non-radioactive competitive displacement ligands in agonist or antagonist protocols (as indicated) and various reference compounds and inhibitors to titrate specific binding to receptors and transporters. Most enzyme assays (CYPs, kinases, phosphatases, proteases, HDACs) used recombinant protein and specific substrates (fluorescence mostly, some colorimetric and radioactive) and inhibitors, followed by a biochemical separation of substrate and product. All assays for the biochemical HTS were initially run in duplicate at a single concentration (10 uM for CYP450 assays and 25 uM for all others). Assay-chemical combinations meeting a pre-defined threshold (e.g., 30% inhibition and other criteria defined below) were then run in singleton concentration-response format with maximum concentration of 20 uM for CYPs and 50 uM for all others. Each assay was run with positive and negative controls, and concurrent controls on every plate. The follow-up (secondary) screen tested active chemical-pairs in concentration series, as well as a few additional assays not tested in the primary screen, some selected negative inactives, and several cases re-run in the concentration series for confirmatory purposes.
`CCNc1nc(NC(C)C)nc(SC)n1`: the AC50 is 16.3 µM (active).
As for `O=C(O)C(F)(F)C(F)(F)C(F)(F)C(F)(F)C(F)(F)C(F)(F)C(F)(F)C(F)(F)F`, the molecule was called inactive.
Same read-out and setting: to `O=NN(c1ccccc1)c1ccccc1` belongs “inactive”; to `O=C(NC(=O)c1c(F)cccc1F)Nc1cc(Cl)c(OC(F)(F)C(F)F)c(Cl)c1`, “inactive”; to `CCC(C)c1cc([N+](=O)[O-])cc([N+](=O)[O-])c1O` (stereo not given), “inactive”.
As to `Oc1ccc(C(c2ccc(O)cc2)(C(F)(F)F)C(F)(F)F)cc1`, the call was inactive.
Turning to `CCCN(CCC)N=O`, the molecule was called inactive.
Regarding `Cc1cccc(C)c1N`, the call was inactive.
